MCL1 BIM primary = disrupts human MCL1 binding to BIM-BH3 peptide; 320,000 tested, 0.68% active; inhibition, % at 10.9 µM; GST-MCL1 / FITC-Bim-BH3 fluorescence polarization; Q07820;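 active = inhibition above the mean inhibition of all tested compounds plus 3 SD, set per campaign, cut at about 40% in these data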;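 also: 0% = DMSO wells and 100% = unlabeled Bim-BH3 peptide control; higher means more loss of mP so more displacement of Bim peptide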
EBV gp42 inh = inhibitors of Epstein-Barr virus glycoprotein 42. Q1HVG2. Fluorescence polarization binding assay, mP read-out. inhibition, % (tested at 21.74 µM). 220,000 tested, 0.42% active. AID 1085; in the data active = inhibition above about 50%
eLon inh = E. coli protease La inhibition. purified E. coli Lon protease, fluorescence polarization. inhibition, % at 7.94 µM. P0A9M0. 360,000 tested, 0.42% active; in the data active = inhibition above about 13%, passing the limit was not always enough;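 also: 0% = enzyme with probe and DMSO and 100% = no enzyme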
Target sequence (P0A9M0 whole entry, looked up): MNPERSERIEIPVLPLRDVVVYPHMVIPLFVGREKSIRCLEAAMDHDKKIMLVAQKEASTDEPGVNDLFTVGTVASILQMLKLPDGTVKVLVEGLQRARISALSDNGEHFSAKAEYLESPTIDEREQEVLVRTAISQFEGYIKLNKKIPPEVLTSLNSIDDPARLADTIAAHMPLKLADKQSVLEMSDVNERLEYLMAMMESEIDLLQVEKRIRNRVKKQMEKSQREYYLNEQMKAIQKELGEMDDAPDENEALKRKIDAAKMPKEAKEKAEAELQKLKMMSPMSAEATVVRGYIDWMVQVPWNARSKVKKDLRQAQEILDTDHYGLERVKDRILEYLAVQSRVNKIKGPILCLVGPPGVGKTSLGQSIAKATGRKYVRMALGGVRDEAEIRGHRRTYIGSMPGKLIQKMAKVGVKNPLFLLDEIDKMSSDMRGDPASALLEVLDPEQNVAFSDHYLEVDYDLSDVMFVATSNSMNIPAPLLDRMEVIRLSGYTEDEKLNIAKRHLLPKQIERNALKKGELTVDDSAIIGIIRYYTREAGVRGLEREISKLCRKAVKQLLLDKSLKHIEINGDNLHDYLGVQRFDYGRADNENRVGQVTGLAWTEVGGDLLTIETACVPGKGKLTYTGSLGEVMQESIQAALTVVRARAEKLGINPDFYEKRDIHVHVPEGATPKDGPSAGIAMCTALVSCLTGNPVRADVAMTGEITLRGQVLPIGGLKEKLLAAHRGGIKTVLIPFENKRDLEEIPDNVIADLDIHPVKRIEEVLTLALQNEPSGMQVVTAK
Bcl-xL primary = blocks human Bcl-xL binding to Bim BH3 peptide; GST-Bcl-xL / FITC-Bim BH3 peptide fluorescence polarization; Q07817; 320,000 tested, 0.7% active; inhibition, % at 10.9 µM;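 active = inhibition above the mean of all tested compounds plus 3 SD, cutoff set per campaign, cut at about 30% in these data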;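 also: 0% = DMSO wells and 100% = unlabeled Bim-BH3 peptide competitor; inhibitors lower millipolarization by displacing the labeled peptide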
MEX-5 binding = C. elegans MEX-5 TCR-2 RNA binding activity | Q9XUB2 | MEX-5/FITC-TCR2 RNA binding, fluorescence polarization; hits give low values | activity score (negative = inhibition of binding), % at 10 µM | 300,000 tested, 0.38% active | AID 1832;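 active = inhibition past about -25% in most replicates, and total fluorescence under double the plate's negative control median, limit read from the data; inconclusive = replicates evenly split on the limit, or fluorescence at least double controls; inactive = too little inhibition in most replicates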;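 also: 0% = DMSO and -100% = 5 µM competing unlabeled TCR2 RNA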
GLD-1 RNA inh = GLD-1-TGE RNA interaction inhibition (C. elegans). Q17339. purified GLD-1 + fluorescein TGE RNA, fluorescence polarization. inhibition, % at 5.96 µM. 320,000 tested, 0.44% active. AID 2280;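 active = percent inhibition above a per-plate cutoff, the plate mean of test compounds plus 3 SD, cut at about 30% in these data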;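 also: 0% = DMSO wells with GLD-1 and probe and 100% = wells lacking GLD-1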
Bcl-xL conf = Bcl-xL (human) inhibition, MCL1 counter-screen confirmation. shares compounds with MCL1 BIM primary. GST-Bcl-xL / FITC-Bim BH3 peptide FP binding. inhibition, % at 10.9 µM. 1,700 tested, 54% active. AID 2166;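 active = inhibition above a cutoff equal to the mean inhibition of all tested compounds plus 3 SD, cut at about 30% in these data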;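 also: 0% = DMSO wells and 100% = unlabeled Bim BH3 control peptide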
MCL1 inh confirm = confirmation of human MCL1 and BIM-BH3 interaction inhibitors | inhibition, % at 10.9 µM | GST-MCL1 / FITC-Bim-BH3 fluorescence polarization | shares compounds with MCL1 BIM primary | 1,700 tested, 61% active;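 active = inhibition above the average of all tested compounds plus 3 SD, cut at about 40% in these data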;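 also: 0% = DMSO wells and 100% = unlabeled Bim-BH3 control peptide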
* = called active by the depositor; ? = inconclusive; / = not tested or not shown; + = active, no number. Rows were chosen to be rich in hits. Some 1.4% of all compounds tested hit in one or more screens of this group.

SMILES | MCL1 BIM primary | EBV gp42 inh | eLon inh | Bcl-xL primary | MEX-5 binding | GLD-1 RNA inh | Bcl-xL conf | MCL1 inh confirm
Cc1ccc2[nH]c3c(c2c1)CN(C(=O)CN1CCN(c2ccccn2)CC1)CC3 | 58* | 15 | 3 | 66* | -10 | 38* | 13 | 15
Cc1[nH]nc2c1C1(CCOCC1)C(C#N)=C(N)O2 | 4 | -13 | -1 | 4 | -5 | 14 | / | /
O=C(CN1CCSC1=O)N1CCN(S(=O)(=O)c2ccccc2)CC1 | 55* | / | 1 | 6 | / | 3 | 5 | 11
CCc1cc(-c2nnn(CCC3COCCO3)c2CC)ccc1-c1cn(Cc2ccccc2)nn1 (stereo not given) | / | / | -7 | / | / | / | / | /
COc1ccccc1C1C=C(c2ccc(Cl)cc2)Nc2nc(NS(C)(=O)=O)nn21 (stereo not given) | 71* | 22 | / | 66* | -15 | 71* | 46* | 59*
NC(=O)c1c(NC(=O)C2CCCO2)sc2c1CCCCC2 (stereo not given) | 43* | -5 | -3 | 33* | -9 | 18 | 19 | 28
Cc1ccccc1NC(=O)NCCCN1CCCC1 | -3 | -19 | 0 | -5 | -1 | 9 | / | /
O=C(Nc1ccc(Cl)cc1)Nc1ccc(Br)cn1 | 4 | / | 1 | 3 | 0 | -8 | / | /
O=C(Oc1cc2oc(=O)c3c(c2cc1Cl)CCCC3)c1cccs1 | 1 | -12 | -10 | 6 | -1 | 0 | / | /
CCCc1[nH]nc2c1C1(CCN(C(=O)OCc3ccccc3)CC1)C(C#N)=C(N)O2 | 6 | 4 | -3 | 2 | 2 | -4 | / | /
O=C(O)Cc1c[nH]c2ccccc12 | 7 | / | -5 | 3 | 0 | 2 | / | /
CN(Cc1cn(Cc2ccc(Cl)cc2)nn1)C1CN(Cc2cn(Cc3ccc(Cl)cc3)nn2)S(=O)(=O)C1 (stereo not given) | / | / | 15 | / | / | / | / | /
Cc1cccnc1NC(=O)Nc1ccccc1 | -2 | -3 | -6 | 3 | 1 | -1 | / | /
Cc1ccc(C)n1-c1ccccc1N | 87* | 6 | / | 92* | -21 | 99* | -123 | -194
NC(=O)c1cccnc1Oc1ccc(Cl)cc1Cl | 54* | -1 | 5 | 1 | 3 | -3 | 6 | -1
Clc1ccccc1-c1ccc(CN2CCN(c3ccccc3)CC2)o1 | 133* | -4 | -2 | 4 | 0 | 3 | 13 | 10
COC(=O)[C@H](Cc1ccccc1)NS(=O)(=O)c1ccc(F)cc1Br | / | / | -7 | / | / | / | / | /
Cc1ccc(NC(=S)N(CCN2CCCCC2)Cc2ccco2)cc1Cl | 7 | -14 | 3 | 6 | 1 | 1 | / | /
C#CCN1C(=O)S/C(=C\c2ccc(-c3ccc(C(=O)O)cc3C)o2)C1=O | 66* | / | -16 | 15 | -4 | -3 | 1 | 15
Oc1cc2c(cc1O)[C@H]1c3ccc(O)c(O)c3OC[C@@]1(O)C2 | 57* | / | 0 | 28 | / | 24 | 76* | 108*
Cc1cc(=O)oc(C)c1C(=O)Nc1ccc2ncccc2c1 | 97* | 72* | -6 | 100* | -19 | -27 | 79* | 82*
CC(=O)Nc1cccc(C2=CC(c3ccco3)n3ncnc3N2)c1 (stereo not given) | 123* | 130* | / | 116* | -87* | 69* | 141* | 177*
CC(OC(=O)CSc1ccc(F)cc1)C(=O)NC1(C#N)CCCCC1 (stereo not given) | 0 | / | -4 | -4 | 1 | 7 | / | /
COc1ccc(-c2noc([C@@H]3O[C@H](CO)[C@H](O)[C@H](O)[C@H]3O)n2)cc1OC | / | / | -4 | / | / | / | / | /
O=C(CSc1nc(-c2ccc(F)cc2)cs1)Nc1ccccn1 | 64* | -26 | 1 | -2 | 1 | 1 | 9 | 6
SMILES | MCL1 BIM primary | EBV gp42 inh | eLon inh | Bcl-xL primary | MEX-5 binding | GLD-1 RNA inh | Bcl-xL conf | MCL1 inh confirm
COC(=O)c1cc(O)cc(OC)c1Oc1cc(C)cc(O)c1C(=O)O | 73* | -6 | 3 | 21 | / | 6 | 20 | 76*
CCOC(=O)c1c[nH]c2nc(C)ccc2c1=O | 85* | 46 | 15 | 78* | -47* | 61* | 70* | 89*
COc1cc(NC(=O)CSc2ccccc2)c(C(=O)O)cc1OC | 0 | -10 | 3 | 7 | 1 | 2 | / | /
CN(C)CC#Cc1cncc(C(=O)NNC(=O)Nc2ccc(Cl)cc2)c1 | 5 | -6 | 7 | -2 | -1 | 3 | / | /
N#CCN(CC#N)C(=O)C1c2ccccc2Oc2ccccc21 | + | / | 12 | + | 1 | + | 6 | 11
Cn1c(=O)n(CC(=O)N2CCN(c3nnc(-c4ccccc4)c4ccccc34)CC2)c2ccccc21 | 4 | -2 | 6 | 5 | -2 | 3 | / | /
N#C/C(=C\c1cc(O)c(O)c(O)c1)C(N)=O | 53* | -54 | -18 | 27 | -27* | -19 | 19 | 4
Cc1ccc(S(=O)(=O)N(CC(=O)NCC2CCCO2)C2CCCCC2)cc1 (stereo not given) | 2 | / | 2 | 3 | 2 | 2 | / | /
O=C1c2cccc3c([N+](=O)[O-])ccc(c23)C(=O)N1O | 48* | / | 43 | 57* | -13 | 15 | 43* | 58*
CC(C)(C)c1ccc(C(=O)Nc2cccc3c(=O)[nH][nH]c(=O)c23)cc1 | 43* | 93* | 16 | 29 | -1 | 46* | 42* | 47*
O=C(Nc1ccccc1Cl)c1cc(C2CCCN(C(=O)OCCF)C2)on1 (stereo not given) | / | / | -6 | / | / | / | / | /
CCOC(=O)Cn1cnc2sc(C(=O)OC)c(C)c2c1=O | 9 | -24 | 0 | 7 | 3 | -1 | / | /
Cc1ccccc1N1CCN(C2=NC(=O)/C(=C\c3cccs3)S2)CC1 | 46* | -19 | -2 | 8 | -1 | 4 | 11 | 22
O=C(COC(=O)/C=C/c1ccc(OC(F)F)cc1)Nc1ccc2[nH]c(=O)[nH]c2c1 | / | / | 6 | / | / | -2 | / | /
CCC(C)CNC(=O)c1cccc(OC2CCN(CC(C)(C)C)CC2)c1 (stereo not given) | 9 | / | 0 | 6 | -5 | -4 | / | /
COc1ccc(C(=O)n2nnc3ccccc32)cc1OC | 1 | -1 | -2 | -4 | / | -8 | / | /
c1ccc(Nc2nc3ccccc3n3nnnc23)cc1 | 61* | 42 | -30 | 36* | 1 | 5 | 34* | 33
C[C@H](NS(=O)(=O)OCC(Cl)(Cl)Cl)C1CC1c1ccccc1 (stereo not given in full) | 47* | / | -2 | 5 | 2 | 10 | 15 | 61*
